CtBP-E1A inh = CtBP/E1A binding inhibition; AID 651724; activity change, % (no concentration beside the values); 0.49% of 340,000 active; AlphaScreen GST-E1A/His-CtBP binding, 1536-well; hits give low values; in the data active = activity change below about -65%; inconclusive = mostly about -30% to -63%; also: % is scaled to controls: 0 for no effect and ±100 for the full control effect
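Homogeneous bead-based format: GST-tagged E1A captured on glutathione donor beads, His-tagged CtBP on nickel acceptor beads; compounds precede bead addition by 2 h at 37 °C.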
JMJD2A Tudor inh = blocks the human JMJD2A Tudor domain; O75164; AlphaScreen JMJD2A-Tudor / H3K4me3 peptide binding; Potency, µM (series often up to 114 µM), without a hit: at the top dose activity change, negative = inhibition, usual class: inhibitors; 4.4% of 390,000 active; AID 504339; also: potency is read from the fitted curve at half-maximal effect; % is scaled to controls: 0 for no effect and ±100 for the full control effect; nearly all actives have a fitted effect of over 50% in size
G9a block = G9a (human) methyltransferase inhibition | Q96KQ7 | G9a H3K9 monomethylation, AlphaScreen, 2 h | Potency, µM (series often up to 102 µM), for the others: at the top dose activity, negative = inhibition, usual class: inhibitors | 8.8% of 350,000 active; also: potency is read from the fitted curve at half-maximal effect; % is scaled to controls: 0 for no effect and ±100 for the full control effect; nearly all actives have a fitted effect of over 75% in size
Target sequence (Q96KQ7 913-1193 limits assumed): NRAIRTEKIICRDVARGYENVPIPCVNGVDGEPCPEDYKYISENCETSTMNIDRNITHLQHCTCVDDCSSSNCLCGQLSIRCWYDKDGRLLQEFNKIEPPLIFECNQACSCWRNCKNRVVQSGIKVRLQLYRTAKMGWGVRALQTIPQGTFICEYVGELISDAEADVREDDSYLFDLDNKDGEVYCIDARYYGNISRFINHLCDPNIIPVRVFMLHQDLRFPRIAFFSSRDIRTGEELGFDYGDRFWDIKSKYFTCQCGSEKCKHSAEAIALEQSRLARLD
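Quantitative HTS format: methyltransferase activity on a biotin-tagged H3K9 peptide is measured by AlphaScreen, using a rabbit anti-monomethyl-H3K9 antibody with streptavidin donor and anti-IgG acceptor beads. Final levels are 20 nM enzyme, 500 nM peptide, 20 uM SAM; 2 h RT.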
HP1b chromo inh = HP1-beta chromodomain-methylated histone interaction inhibition. P83916. AlphaScreen HP1-beta / biotin-H3K9me3 peptide binding. Potency, µM (highest dose often 114 µM), for inactives: at the top dose activity change, negative = inhibition, hits mostly inhibitors. 0.56% of 390,000 active. AID 540317; also: potency is read from the fitted curve at half-maximal effect; nearly all actives have a fitted effect of over 70% in size
Target sequence (P83916 whole entry, looked up): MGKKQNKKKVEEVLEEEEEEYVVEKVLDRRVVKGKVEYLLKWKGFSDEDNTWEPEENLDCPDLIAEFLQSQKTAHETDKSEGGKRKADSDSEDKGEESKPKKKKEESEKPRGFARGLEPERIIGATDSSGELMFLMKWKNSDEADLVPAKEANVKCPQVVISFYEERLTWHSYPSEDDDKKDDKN
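AlphaScreen: HP1-beta (50 nM) preformed 30 min with biotin-H3(1-18)K9me3 peptide (50 nM) in PBS pH 7.4, 0.01% Tween-20. Compound added for 30 min at RT, then streptavidin donor/nickel chelate acceptor beads (10 ug/mL) for 30 min.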
Six1-Eya2 inh = blocks human Six1 binding to Eya2; Q15475+O00167; AlphaScreen GST-Six1/His-Eya2 binding, biochemical; hits give low values; activity change, % (concentration not given with the values); 0.56% of 360,000 active; in the data active = activity change below about -65%; inconclusive = mostly about -30% to -63%; also: % is scaled to controls: 0 for no effect and ±100 for the full control effect
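Compounds are tested against tagged Six1 and Eya2 proteins bridged by glutathione donor and nickel acceptor beads; after a one-hour incubation at 37 °C without light, AlphaScreen emission is recorded.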
BAZ2B block = inhibitors of human BAZ2B bromodomain | Potency, µM (top dose mostly 114 µM), without a hit: at the highest dose activity change, negative = inhibition, actives largely listed as inhibitors | AlphaScreen BAZ2B-H3K14Ac peptide displacement | Q9UIF8 | 4.4% of 360,000 active; also: potency is read from the fitted curve at half-maximal effect; % is scaled to controls: 0 for no effect and ±100 for the full control effect; nearly all actives have a fitted effect of over 60% in size
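Protein-peptide AlphaScreen: BAZ2B 50 nM, b-H3K14Ac 50 nM, 1x PBS pH 7.4 + 0.01% Tween-20. Preincubation 30 min RT; cpd 30 min RT (top 110 uM); beads 20 min RT, light-protected.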
The depositor's hits bear a star; u = inconclusive; x = no result given; ! = not active in a repeat; [ ] = another dose, or the depositor's remark. The list is not random: actives were taken first. Their share in the collection is about 10%. Unless noted, calls follow the shape of the dose curve; as a rule, active = well fitted inhibition curve with a large enough effect; inconclusive = small, poorly fitted or top-dose-only effect; inactive = no such curve, though single readings can be large or run the other way.

SMILES | CtBP-E1A inh | JMJD2A Tudor inh | G9a block | HP1b chromo inh | Six1-Eya2 inh | BAZ2B block
Cc1cc(C)c2nc(N3C(=O)C(O)=C(C(=O)c4ccco4)C3c3cccc(O)c3)sc2c1 (configuration not stated) | -11 | u | -48%[2.33 µM] | -9% | -8 | u
CCc1c(C(C)S(=O)(=O)c2ccc(C)cc2)[nH]c(=O)n1-c1ccc(OC(F)(F)F)cc1 (configuration not stated) | 6 | -23% | 10µM* | 61% | -13 | -22%
CCN1CCN(c2ccc(S(=O)(=O)N3CCCCC3)cc2NC(=O)c2cccc(C(F)(F)F)c2)CC1 | -2 | -34% | 13µM* | -11% | 3 | -9%
C/C(=N\NC(=O)c1cccnc1)c1nnn(-c2nonc2N)c1C | x | -17% | 50µM* | 75% | 4 | -11%
Cc1cc(NCc2ccccc2Cl)n2cnnc2n1 | x | 5% | 1%[59 µM] | 47% | x | -4%
Cc1c(N/N=C(\C#N)C(=O)c2ccc(Cl)cc2)c(=O)n(-c2ccccc2)n1C | -76* | 79µM* | u | -3% | -82* | 25µM*
COc1cccc(-n2c(SCc3cccc(C)c3)nc3c([nH]c4ccccc43)c2=O)c1 | x | -25% | -8%[59 µM] | 19%[57 µM] | x | 0%
O=C(CNCCc1ccccc1)Nc1ccc(C(=O)N2CCCCC2)cc1 | 1 | 22µM* | 11µM* | u | 3 | 40µM*
COc1cc(OC)c(NC(=O)C(c2ccccc2)N2Cc3ccccc3C2=O)cc1Cl (configuration not stated) | x | -33% | u | 8% | x | u
c1cc2c(cc1OCCNC1CCCC1)CCC2 | x | x | 22µM* | x | x | 56µM*
COCCCNC(=O)C(=O)NCCCOC(C)C | 2 | 5.6µM* | 5%[59 µM] | 35% | 11 | -2%
Cc1cc(O)c(Oc2cc(C)cc(O)c2O)c(O)c1 | -1 | 40µM* | 0.89µM* | u | -16 | u
O=C(COc1ccc(Cl)cc1Cl)NCc1ccco1 | -3 | -23% | 56µM* | 11% | -6 | -36%
Cc1cc(N2CCCC2)ccc1NC(=O)CN1C(=O)NC2(CCCCC2)C1=O | -4 | -36% | 3.5µM* | -19% | -14 | -35%
CCc1ccccc1NC(=O)Nc1cc(C(=O)NCc2ccccc2OC)ccc1N1CCCC1 | x | -9% | 4%[59 µM] | 6% | x | -13%
COc1ccc(N2CCN(C(=O)c3ccccc3Br)CC2)c([N+](=O)[O-])c1 | -24 | u | 56µM* | -22% | -16 | -30%
CCOC(=O)c1oc2ccccc2c1CN1CCN(C(=O)c2ccccc2)CC1 | -12 | -15% | -46% | 28% | 3 | -5%
COc1cc(NC(=O)C2CC2)c(C(=O)O)cc1OC | 0 | -17% | 50µM* | 40% | 2 | 11%
O=C(CCCn1c(=O)c2sccc2n(Cc2ccc(F)cc2Cl)c1=O)NCc1ccc2c(c1)OCO2 | x | -11% | -38%[59 µM] | 16% | x | 0%
CN1C(=O)Cc2cc(S(=O)(=O)CCC(=O)N3CCN(c4ccc(Cl)cc4)CC3)ccc21 | x | -21% | 1%[59 µM] | 10% | x | -20%
COc1ccc(NCc2n[nH]nc2-c2ccccc2)cc1Cl | -23 | u | u | -16% | -19 | 40µM*
Nc1c(N=Nc2ccccc2F)c(=O)[nH]n1-c1ccccc1 | 0 | u | -43% | 10% | -11 | u
Cc1ccc(NC(=S)NCCc2c[nH]c3ccccc23)cc1 | -7 | u | 39%[0.501 µM] | -33% | -17 | u
Cc1ccc(S(=O)(=O)N/N=C/c2ccc(O)c(O)c2)cc1[N+](=O)[O-] | 4 | u | 35µM* | -18% | -1 | -35%
CCOC(=O)/C=C/C(=O)N1CCN(C(=O)/C=C/C(=O)OCC)CC1 | 4 | -3% | 56µM* | 42% | 10 | -8%
SMILES | CtBP-E1A inh | JMJD2A Tudor inh | G9a block | HP1b chromo inh | Six1-Eya2 inh | BAZ2B block
O=c1c(C(c2ccc(F)cc2)c2c(O)nc3n(c2=O)CCCS3)c(O)nc2n1CCCS2 | -8 | -17% | 50µM* | 44% | 11 | -11%
CCOC(=O)c1c(NC(=O)CSc2ncn[nH]2)sc(C(=O)N(C)C)c1C | -2 | -6% | 50µM* | 12% | -3 | 8%
Cc1cc(C)c2c(C)c(C(=O)Nc3c(C)n(C)n(-c4ccccc4)c3=O)oc2c1 | -3 | -11% | 71µM* | 35% | -5 | 1%
COC(=O)c1c(C)[nH]c(C)c1-c1ccccc1 | -2 | -24% | -10%[2.33 µM] | -27% | -9 | -27%
COc1ccc(NC(=S)c2ccncc2)cc1 | 6 | -5% | -19% | 29% | -6 | -9%
Cc1cc(C)c(C#N)c(SCC(=O)Nc2cccc(S(=O)(=O)N3CCCC3)c2)n1 | 10 | -8% | 50µM* | 42% | -6 | -3%
Cc1ccc(CN2CCCn3nc(C(=O)NCC(C)c4ccccc4)cc3C2=O)cc1 (configuration not stated) | x | -13% | 24%[59 µM] | 0% | x | -1%
CCn1c(C)nc2cc(C(=O)NNC(=S)Nc3ccccc3)ccc21 | -25 | -10% | 45µM* | 28% | 34 | 0%
COc1cccc(CNC(=O)c2ccc3c(c2)nc2n3CCC(C)C2)c1OC (configuration not stated) | x | -13% | -5%[59 µM] | 20%[57 µM] | x | -2%
COCCn1c(CNC(=O)c2cc([N+](=O)[O-])ccc2Cl)nc2cccnc21 | x | -20% | 1%[59 µM] | 15%[57 µM] | x | -1%
Cc1csc2nc(COc3ccccc3NC(=O)c3ccccc3Cl)cc(=O)n12 | x | -1% | -7%[59 µM] | 22% | x | -12%
COc1ccc(-c2sc3cc(OC)ccc3c2-c2ccc(OCCN3CCCCC3)cc2)cc1 | -24 | x | x | x | u | x
O=C(Oc1ccc(C(=S)N2CCOCC2)cc1)c1ccccc1[N+](=O)[O-] | -7 | -27% | x | -4% | u | -10%
COc1cc(OC)c2c(c1C(CCN1CCN(c3ccccc3)CC1)c1ccc(N(C)C)cc1)OC(=O)CC2c1ccc(N(C)C)cc1 (configuration not stated) | x | 13µM* | x | u | x | x

From PubChem BioAssay
